# Results taken from PubChem BioAssay (Tox21).
# “And” between values parts separate entries of the source, which are not always exact repeats. Equal values may be shown once. Inconclusive results are not listed. The source made the active and inactive calls. The call rests on the fitted dose curve.
# Experiment: qHTS assay for small molecule agonists of the p53 signaling pathway - cell viability (AID 651633); further: nearly all actives have a fitted effect of over 30% in size;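 on activity change, negative = cytotoxicity: p53RE-bla HCT reporter cells with a stable beta-lactamase p53 reporter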
# Conditions: p53RE-bla HCT-116 viability, ATP luminescence, 16 h; series mostly up to 83.3 µM; activity change, negative = cytotoxicity: at the top concentration
# Text: National Center for Advancing Translational Sciences [NCATS]
# NIH Chemical Genomics Center [NCGC]
# U.S. Environmental Protection Agency [EPA]
# National Institutes of Environmental Health Sciences [NIEHS]
# National Toxicology Program [NTP]
# U.S. Food and Drug Administration [FDA]
# p53, a tumor suppressor protein, is activated following cellular insult, including DNA damage and other cellular stresses. The activation of p53 regulates cell fate by inducing DNA repair, cell cycle arrest, apoptosis, or cellular senescence. The activation of p53, therefore, is a good indicator of DNA damage and other cellular stresses. […] The activation of the reporter gene under culture conditions can be detected by fluorescence intensity. This cell line was used to screen the Tox21 compound library in a 1536-well plate format and to identify agonists that activate the p53 signaling pathway.
# Tox21 Assay Protocol Summary:
# The p53RE-bla cells were dispensed at 4,000 cells/5 ul/well in 1536-well black wall/clear bottom plates using a Multidrop dispenser. After the assay plates were incubated at a 37 C/5% CO2 incubator for 5 hours, 23 nL of compounds dissolved in DMSO, positive controls or DMSO only was transferred to the assay plate by a pin tool. The plates were incubated at 37 C for 16 hours. After 1 uL of LiveBLAzerTM B/G FRET substrate was added using a Flying Reagent Dispenser, the plates were incubated at room temperature for 2 hours, and fluorescence intensity was measured by an Envision plate reader.
# For cell viability readout that measures cytotoxicity, 4 ul/well of CellTiter-Glo reagent was added into the assay plates using a Flying Reagent Dispenser. After 30 min incubation at room temperature, the luminescence intensity in the plates was measured using a ViewLux plate reader.
# On the % scale 0 is the no-effect control and ±100 the full control effect; potency means the concentration at half of the fitted maximal effect.
SMILES,"activity change, negative = cytotoxicity",Potency
Oc1c(Cl)c(Cl)cc(Cl)c1Cl,-17.4% [at 95.3 µM] (inactive),
Cn1cc(C2=C(c3cn(C4CCN(Cc5ccccn5)CC4)c4ccccc34)C(=O)NC2=O)c2ccccc21,-2.67% (inactive),
C[C@H]1O[C@@H](O[C@H]2[C@@H](O)C[C@H](O[C@H]3[C@@H](O)C[C@H](O[C@H]4CC[C@@]5(C)[C@H](CC[C@@H]6[C@@H]5CC[C@]5(C)[C@@H](C7=CC(=O)OC7)CC[C@]65O)C4)O[C@@H]3C)O[C@@H]2C)C[C@H](O)[C@@H]1O,,47.3 nM (active) and 12.3 nM (active)
O=C(O)COc1nc(Cl)c(Cl)cc1Cl,-0.572% [at 95.3 µM] (inactive),
CCOC(=O)OC1=C(c2cc(C)ccc2C)C(=O)NC12CCC(OC)CC2 (stereo not given),-14.1% (inactive),
CCCCCCCCCCCCCC[P+](CCCCCC)(CCCCCC)CCCCCC (tested in a mixture with another compound),,15.4 µM (active)
CC(=O)[O-].CC(=O)[O-].[Hg+2],,1.93 µM (active)
S=C=Nc1cccc2ccccc12,,48.1 µM (active)
Cc1cc(C)cc(OP(=O)(Oc2cc(C)cc(C)c2)Oc2cc(C)cc(C)c2)c1,-7.43% [at 95.3 µM] (inactive),
COC12CC[C@@]3(C[C@@H]1C(C)(O)C(C)(C)C)[C@H]1Cc4ccc(O)c5c4[C@@]3(CCN1CC1CC1)[C@H]2O5 (stereo not given in full),,54.1 µM (active)
NNC(=O)c1ccccc1,17.7% [at 95.3 µM] (inactive),
Clc1ccc(CO/N=C(\Cn2ccnc2)c2ccc(Cl)cc2Cl)c(Cl)c1,,26.6 µM (active)
CC(C)(C)c1cc([N+](=O)[O-])cc(C(C)(C)C)c1O,,48.6 µM (active)
N#CCCC(Br)(C#N)CBr (stereo not given),-14.9% (inactive),
COc1ccc(/C(=C/C(=O)N2CCOCC2)c2ccc(Cl)cc2)cc1OC,21.1% (inactive),
CC(C)(C)C(O)/C(=C\c1ccc(Cl)cc1Cl)n1cncn1 (stereo not given),-23.9% [at 95.3 µM] (inactive),
C[C@@H]1O[C@@H](O[C@@H]2C=C3CC[C@@H]4[C@H](CC[C@]5(C)[C@@H](c6ccc(=O)oc6)CC[C@]45O)[C@@]3(C)CC2)[C@H](O)[C@H](O)[C@H]1O,,0.0072 µM (active)
Oc1ccc2ccc3cccc4ccc1c2c34,-19.1% (inactive),
Nc1ccc(Sc2ccc(N)cc2)cc1,22.7% (inactive),
CCCCCCCCCBr,8.54% [at 95.3 µM] (inactive),

SMILES,"activity change, negative = cytotoxicity",Potency
CN(C)C(=S)S,,inactive
O=[N+]([O-])c1cc([N+](=O)[O-])c2ccccc2c1,15% (inactive),
CCCCCCCCc1ccc(O)cc1,,12.3 µM (active)
CCCCCCCCCC[N+](C)(C)CCCCCCCCCC,,26.6 µM (active) and 61.1 µM (active)
c1ccc(OCC2CO2)cc1 (stereo not given),22.3% [at 95.3 µM] (inactive),
c1ccc2c(c1)OCC(C1=NCCN1)O2 (stereo not given),24.2% (inactive),
O=C1c2ccccc2C(=O)C1C(=O)C(c1ccccc1)c1ccc(Cl)cc1 (stereo not given),,24.3 µM (active)
Clc1ccc(C(c2ccc(Cl)cc2)C(Cl)(Cl)Cl)cc1,,26.6 µM (active) and 48.9 µM (active) and 27.3 µM (active)
CC[C@H]1C[C@@H]2C[C@H]3c4[nH]c5ccc(OC)cc5c4CCN(C2)[C@@H]13,12.1% (inactive),
CC(C)CC(C)N (stereo not given),16.5% (inactive),
CN(C)[C@@H]1C(=O)C(C(N)=O)=C(O)[C@@]2(O)C(=O)C3=C(O)c4c(O)ccc(Cl)c4[C@@](C)(O)[C@H]3C[C@@H]12,8.07% [at 39.1 µM] (inactive),
CCCN(CC)CC1COC2(CCC(C(C)(C)C)CC2)O1 (stereo not given),12.7% (inactive),
O=[N+]([O-])c1ccc(Oc2ccc(C(F)(F)F)cc2[N+](=O)[O-])cc1,-11.8% (inactive),
c1ccc2cc3c(cc2c1)-c1cccc2cccc-3c12,-13.3% (inactive),
COP(=S)(OC)Oc1cc(Cl)c(Br)cc1Cl,20.7% (inactive),
CC(=O)/C=C/c1ccc2c(c1)OCO2,-21.6% [at 95.3 µM] (inactive),
Clc1ccc(C(Cl)(Cl)Cl)c(Cl)c1,-12.3% [at 95.3 µM] (inactive),
CC(C)OS(C)(=O)=O,-16.1% [at 95.3 µM] (inactive),
O=C1NCN(c2ccccc2)C12CCN(CC1COc3ccccc3O1)CC2 (stereo not given),-12.5% (inactive),
[CH3][Hg][Cl],,24.3 µM (active)
